Several values for one entry are separate records, joined by “and”; a condition that tells them apart may be missing. Equal values may be shown once. Where a name gives a salt, the structure may show the parent alone. ± gives the standard deviation of the averaged measurements.
How the values were obtained:
ES2 = assay: cell viability relative to DMSO control (MTS) (fraction of DMSO control); higher = more viable cells / less growth inhibition; conditions: 10 µM; 48 h
Outline: (§1)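 TOV-21G and ES2 clear cell carcinoma cells were plated in 96-well plates at 5000 cells per well, grown for 24 h, and then exposed to a 367-compound […] library at a final concentration of 10 µM, with vehicle alone in control wells. An MTS assay (CellTiter 96 AQueous One Solution) was read 48 h later according to the manufacturer's protocol. Viability is reported as a fraction of the vehicle control.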

TOV-21G = assay: as above; conditions: 10 µM; 48 h
Outline: as §1

Compound: CCC(=C/[C@H](C)C/C=C/C(C)=C/[C@@H](C)C(=O)[C@@H](C)[C@H](O)[C@@H](C)C/C(C)=C/C(=O)O)/C=C/[C@@H]1OC(=O)C=C[C@@H]1C [Leptomycin B*]
- cell viability (ES2): 0.406
- cell viability (TOV-21G): 0.39

Compound: Cc1c(C)c2c(c(C)c1O)CCC(C)(COc1ccc(CC3SC(=O)NC3=O)cc1)O2 (stereo not drawn) [Troglitazone]
- cell viability (ES2): 0.835
- cell viability (TOV-21G): 1.26

Compound: CO[C@H]1C[C@@H]2CC[C@@H](C)[C@@](O)(O2)C(=O)C(=O)N2CCCC[C@H]2C(=O)O[C@H]([C@H](C)C[C@@H]2CC[C@@H](O)[C@H](OC)C2)CC(=O)[C@H](C)/C=C(\C)[C@@H](O)[C@@H](OC)C(=O)[C@H](C)C[C@H](C)/C=C/C=C/C=C/1C [Rapamycin]
- cell viability (ES2): 0.854
- cell viability (TOV-21G): 0.576

Compound: N#C/C(=C\c1ccc(O)c(O)c1)C(=O)NCc1ccccc1
- cell viability (ES2): 0.891 ± 0.39
- cell viability (TOV-21G): 1 ± 0.013

Compound: CNC(=O)[C@H](Cc1c[nH]c2ccccc12)NC(=O)[C@@H](CC(=O)NO)CC(C)C
- cell viability (ES2): 1.02
- cell viability (TOV-21G): 0.959

Compound: NC(=O)c1ccccc1 [Benzamide]
- cell viability (ES2): 0.902
- cell viability (TOV-21G): 0.989

Compound: CCN(CC)CCNC(=O)c1c(C)[nH]c(/C=C2\C(=O)Nc3ccc(F)cc32)c1C [sunitinib malate]
- cell viability (ES2): 0.439
- cell viability (TOV-21G): 0.555

Compound: Cc1cn(-c2cc(NC(=O)c3ccc(C)c(Nc4nccc(-c5cccnc5)n4)c3)cc(C(F)(F)F)c2)cn1 [nilotinib]
- cell viability (ES2): 0.751
- cell viability (TOV-21G): 0.709

Compound: CC(C)CC(=O)N[C@H](C(=O)N[C@H](C(=O)N[C@@H](CC(C)C)[C@@H](O)CC(=O)N[C@@H](C)C(=O)N[C@@H](CC(C)C)[C@@H](O)CC(=O)O)C(C)C)C(C)C [Pepstatin A]
- cell viability (ES2): 0.807
- cell viability (TOV-21G): 1.18

Compound: Cc1cccc(-c2nn(C(=S)Nc3ccccc3)cc2-c2ccnc3ccccc23)n1
- cell viability (ES2): 0.872
- cell viability (TOV-21G): 1.01

Compound: CN(C)c1ccccc1CN1CCCN(Cc2ccccc2N(C)C)C1c1ccncc1
- cell viability (ES2): 0.853
- cell viability (TOV-21G): 0.229

Compound: CCN(CC)CCCCNc1ncc2cc(-c3cc(OC)cc(OC)c3)c(NC(=O)NC(C)(C)C)nc2n1
- cell viability (ES2): 0.366
- cell viability (TOV-21G): 0.915

Compound: C[C@@H](N)[C@H]1CC[C@H](C(=O)Nc2ccncc2)CC1
- cell viability (ES2): 1.09 and 0.911
- cell viability (TOV-21G): 0.922 and 0.973

Compound: Cc1cccc(-c2nn3c(c2-c2ccnc4ccc(C(N)=O)cc24)CCC3)n1
- cell viability (ES2): 0.988
- cell viability (TOV-21G): 1.02

Compound: C[n+]1cc2c3c(ccc2c2ccc4cc5c(cc4c21)OCO5)OCO3 [Sanguinarine]
- cell viability (ES2): 0.385
- cell viability (TOV-21G): 0.253

Compound: Oc1nc(-c2ccc(C(F)(F)F)cc2)nc2c1CSCC2
- cell viability (ES2): 0.961
- cell viability (TOV-21G): 1.1

Compound: O=c1c(-c2ccc(O)cc2)coc2cc(O)cc(O)c12 [Genistein]
- cell viability (ES2): 1.31
- cell viability (TOV-21G): 0.988

Compound: CN(C)S(=O)(=O)c1ccc2c(c1)/C(=C/c1cc3c([nH]1)CCCC3)C(=O)N2
- cell viability (ES2): 1.03
- cell viability (TOV-21G): 0.891

Compound: Cc1ccc2nc(NCCN)c3ncc(C)n3c2c1
- cell viability (ES2): 0.489
- cell viability (TOV-21G): 0.375

Compound: COCC[n+]1c2c(n(Cc3cnccn3)c1C)C(=O)c1ccccc1C2=O
- cell viability (ES2): 0.242
- cell viability (TOV-21G): 0.291

Compound: CCCCCCCC(=O)OCCOC(=O)CCCCCCC [Dioctanoylglycol]
- cell viability (ES2): 1.3
- cell viability (TOV-21G): 0.996

Compound: C[C@H](NC(=O)/C(C#N)=C/c1cccc(Br)n1)c1ccccc1
- cell viability (ES2): 0.347
- cell viability (TOV-21G): 0.392

Compound: CC(C)C[C@H](NC(=O)[C@@H](O)[C@H](N)Cc1ccccc1)C(=O)O [Bestatin]
- cell viability (ES2): 0.885
- cell viability (TOV-21G): 1.13

Compound: COC(=O)c1ccc(NCc2cc(O)ccc2O)cc1
- cell viability (ES2): 1.414 ± 0.0028
- cell viability (TOV-21G): 1.06 ± 0.026

Compound: O=C1Nc2ccc(I)cc2/C1=C\c1cc(Br)c(O)c(Br)c1 [RAF1 kinase inhibitor I]
- cell viability (ES2): 1.1
- cell viability (TOV-21G): 1.03

Compound: N#CC[C@H](C1CCCC1)n1cc(-c2ncnc3[nH]ccc23)cn1 [Ruxolitinib]
- cell viability (ES2): 0.979
- cell viability (TOV-21G): 0.776

Compound: CS(=O)(=O)Nc1ccc([N+](=O)[O-])cc1OC1CCCCC1
- cell viability (ES2): 0.933
- cell viability (TOV-21G): 1.02

Compound: O=C(O)c1ccccc1Nc1ccccc1 [N-phenylanthranilic acid]
- cell viability (ES2): 1.02
- cell viability (TOV-21G): 0.995

Compound: CCCCN1C(=O)C2Cc3c([nH]c4ccccc34)C(c3cccc(O)c3)N2C1=O (stereo not drawn)
- cell viability (ES2): 0.368
- cell viability (TOV-21G): 0.46

Compound: Nc1ncn([C@@H]2O[C@H](CO)[C@@H](O)[C@H]2O)c(=O)n1 [Azacytidine]
- cell viability (ES2): 0.664
- cell viability (TOV-21G): 0.779

Compound: NC(=O)c1ccc2nc(-c3ccc(Oc4ccc(Cl)cc4)cc3)[nH]c2c1 [Chk2 inhibitor II]
- cell viability (ES2): 1.23
- cell viability (TOV-21G): 1.1

Compound: CC(C)C[C@@H](N)[C@H](O)C(=O)N[C@H](C(=O)N[C@H](C(=O)N[C@@H](CC(=O)O)C(=O)O)C(C)C)C(C)C [Amastatin]
- cell viability (ES2): 0.963
- cell viability (TOV-21G): 1.02

Compound: CCCCCCCCCCC1=C(C)C(=O)C(OC)=C(OC)C1=O [Decylubiquinone]
- cell viability (ES2): 1.02
- cell viability (TOV-21G): 0.981

Compound: COc1cc2ncnc(Nc3cccc(Cl)c3)c2cc1OC
- cell viability (ES2): 1.04 ± 0.12
- cell viability (TOV-21G): 0.839 ± 0.24

Compound: CC(C)(C)NC(=O)[C@H]1CC[C@H]2[C@@H]3CC[C@H]4NC(=O)C=C[C@]4(C)[C@H]3CC[C@]12C [Finasteride]
- cell viability (ES2): 1.3
- cell viability (TOV-21G): 0.952

Compound: CC/C(=C(\c1ccccc1)c1ccc(OCCN(C)C)cc1)c1ccccc1 [Tamoxifen, citrate]
- cell viability (ES2): 1.34
- cell viability (TOV-21G): 0.868

Compound: Nc1nc(Nc2ccc(S(N)(=O)=O)cc2)nn1C(=S)Nc1c(F)cccc1F [Cdk1/2 inhibitor III]
- cell viability (ES2): 0.687
- cell viability (TOV-21G): 0.665

Compound: COC(=O)[C@H](CC(C)C)NC(=O)c1ccc(NC[C@@H](N)CS)cc1-c1ccccc1
- cell viability (ES2): 1.09
- cell viability (TOV-21G): 0.633

Compound: O=c1cc(-c2ccccc2)oc2cc(O)c(O)c(O)c12 [Baicalein]
- cell viability (ES2): 0.916
- cell viability (TOV-21G): 0.821

Compound: CC1=Nc2ccc(Cl)cc2S(=O)(=O)N1 [Diazoxide]
- cell viability (ES2): 0.816
- cell viability (TOV-21G): 0.996

Compound: O=C1C(SCCO)=C(SCCO)C(=O)c2ccccc21
- cell viability (ES2): 0.962
- cell viability (TOV-21G): 0.861

Compound: Cc1cnc(-c2cnc(NCCNc3ccc(C#N)cn3)nc2-c2ccc(Cl)cc2Cl)[nH]1
- cell viability (ES2): 1.05
- cell viability (TOV-21G): 0.888

Compound: N=C(N)NC(=O)c1nc(Cl)c(N)nc1N [Amiloride]
- cell viability (ES2): 1.16
- cell viability (TOV-21G): 1.24

Compound: CCOC(=O)C(C)(C)Oc1ccc(Cl)cc1 [Clofibrate]
- cell viability (ES2): 1.35
- cell viability (TOV-21G): 1.03

Compound: NC(=O)Nc1sc(-c2ccccc2)cc1C(N)=O [IKK-2 inhibitor VI]
- cell viability (ES2): 0.555
- cell viability (TOV-21G): 0.476

Compound: COc1cc(/C=C(\C#N)C(N)=O)cc(CSc2nc3ccccc3s2)c1O
- cell viability (ES2): 0.978 ± 0.072
- cell viability (TOV-21G): 1.067 ± 0.0093

Compound: CCCS(=O)(=O)Nc1ccc(F)c(C(=O)c2c[nH]c3ncc(-c4ccc(Cl)cc4)cc23)c1F [Vemurafenib]
- cell viability (ES2): 0.651
- cell viability (TOV-21G): 0.881

Compound: O=C(Nc1ccc([N+](=O)[O-])cc1O)Nc1ccccc1Br
- cell viability (ES2): 0.469
- cell viability (TOV-21G): 0.605

Compound: COc1ccc(CCN(C)CCCC(C#N)(c2ccc(OC)c(OC)c2)C(C)C)cc1OC (stereo not drawn) [Verapamil]
- cell viability (ES2): 0.953
- cell viability (TOV-21G): 1.12
